Holding throughout (settings): treatment time: 24 h
The test system of experiment [1] is A549-ACTB-RAB5A. In words: lowest phenotypically active concentration; higher = less potent. In outline: (§1)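 Live-cell features were measured per well and normalised to solvent control wells after fifteen gene-edited A549, HepG2 and WPMY1 reporter lines had been treated for 24 h at 0.3, 1, 3 or 9 µM in four wells each. A condition was deviating when ≥3 of 4 wells sat beyond the 95th percentile of control Euclidean distances. It was reproducible when the median replicate Pearson correlation exceeded the 95th percentile of non-replicates. Phenotypic activity demanded both.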

The test system of experiment [2] is A549-GM130-SQSTM1. Described as above. The procedure, abridged:
as §1

The subject of experiment [3] is A549-TP53BP1-CLTA. The description is as above. In outline:
as §1

Experiment [4] has as its system A549-TUBA1B-RELA. The description is as above. The procedure, abridged:
as §1

For experiment [5], the system named is HepG2-TP53BP1-CLTA. Described as above. The procedure, abridged: as §1
The test system of experiment [6] is A549-ACTB-RAB5A. In words: phenotypically active (imaging signature differs from DMSO and reproducible) at any of 0.3-9 uM (binary (1 = active, 0 = inactive)); higher = active. The procedure, abridged: as §1
For experiment [7], the system named is A549-CANX-COX4. The experiment is described as above. The procedure, abridged: as §1
In experiment [8] the test system is A549-GM130-SQSTM1. Described as above. The procedure, abridged:
as §1

The subject of experiment [9] is A549-TP53BP1-CLTA. The experiment is described as above. In outline:
as §1

Experiment [10] has as its system A549-TUBA1B-RELA. Described as above. In outline:
as §1

In experiment [11] the test system is HepG2-ACTB-RAB5A. The description is as above. The procedure, abridged:
as §1

The subject of experiment [12] is HepG2-CANX-COX4. The description is as above. The procedure, abridged:
as §1

The test system of experiment [13] is HepG2-GM130-SQSTM1. The experiment is described as above. The procedure, abridged:
as §1

Experiment [14] relates to HepG2-TP53BP1-CLTA. Described as above. In outline: as §1
For experiment [15], the system named is HepG2-TUBA1B-RELA. The description is as above. In outline:
as §1

Experiment [16] has as its system WPMY1-ACTB-RAB5A. Described as above. In outline: as §1
Experiment [17] has as its system WPMY1-CANX-COX4. Described as above. The procedure, abridged:
as §1

Experiment [18] has as its system WPMY1-GM130-SQSTM1. The description is as above. The procedure, abridged:
as §1

Experiment [19] relates to WPMY1-TP53BP1-CLTA. The experiment is described as above. The procedure, abridged:
as §1

For experiment [20], the system named is WPMY1-TUBA1B-RELA. Described as above. The procedure, abridged:
as §1

As for `CN1C[C@H](C(=O)N[C@]2(C)O[C@@]3(O)[C@@H]4CCCN4C(=O)[C@H](Cc4ccccc4)N3C2=O)C=C2c3cccc4[nH]cc(c34)C[C@H]21` [ergotamine], the “lowest phenotypically active concentration” value worked out at 9 µM in [1]; 3 µM in [2]; 3 µM in experiment [3]; 3 µM in experiment [4]; 3 µM in experiment [5]. Moreover, the phenotypically active in experiment [6], in experiment [7], in experiment [8], in [9], in experiment [10] and in [11] was 1 (active) throughout. The phenotypically active in [12], in experiment [13], in experiment [14], in experiment [15], in [16] and in [17] was 1 (active) in each case. For the same compound, the phenotypically active in experiment [18], in [19] and in experiment [20] was 1 (active) throughout.

Turning to `C[C@@H](N)[C@@H](O)c1ccccc1` [phenylpropanolamine], the phenotypically active in [6], in experiment [7], in experiment [8], in [9], in [10] and in experiment [11] was 0 (inactive) throughout. For the same compound, the phenotypically active in experiment [12], in experiment [13], in experiment [14], in experiment [15], in [16] and in [17] was 0 (inactive) in each case. The phenotypically active in experiment [18], in experiment [19] and in experiment [20] was 0 (inactive) in each case.

Consider `Cc1sc2c(c1C)C(c1ccc(Cl)cc1)=N[C@@H](CC(N)=O)c1nnc(C)n1-2`, for which the “lowest phenotypically active concentration” value in experiment [1], in [2], in experiment [3], in experiment [4] and in [5] was at most 0.3 µM in each case. The phenotypically active in experiment [6], in [7], in experiment [8], in [9], in experiment [10] and in experiment [11] was 1 (active) in each case. In addition, the phenotypically active in experiment [12], in experiment [13], in experiment [14], in experiment [15], in experiment [16] and in [17] was 1 (active) each time. The phenotypically active in [18], in experiment [19] and in experiment [20] was 1 (active) throughout.

On to `C[C@]12COC(=O)C[C@@H]1CC[C@@H]1[C@@H]2CC[C@@]2(C)[C@H]1CC[C@]2(C)O` [oxandrolone], for which the phenotypically active in [6], in experiment [7], in [8], in experiment [9], in experiment [10] and in experiment [11] was 0 (inactive) each time. Moreover, the phenotypically active in experiment [12], in experiment [13], in [14], in experiment [15], in [16] and in [17] was 0 (inactive) throughout. For the same compound, the phenotypically active in experiment [18], in experiment [19] and in experiment [20] was 0 (inactive) in each case.

Turning to `C=C(C)[C@H]1CN[C@H](C(=O)O)[C@H]1CC(=O)O` [Kainic acid], the phenotypically active in experiment [6], in experiment [7], in experiment [8], in experiment [9], in [10] and in [11] was 0 (inactive) in each case. The phenotypically active in experiment [12], in experiment [13], in experiment [14], in experiment [15], in experiment [16] and in experiment [17] was 0 (inactive) throughout. Also, the phenotypically active in experiment [18], in [19] and in [20] was 0 (inactive) each time.

Source of the values: the supplement of paper PMC7411054.
